Reference: PubChem BioAssay (NCI)
About 83,000 compounds went through this panel and 20% of them were active in at least one assay; those are over-represented in the sample as a whole.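 Interpretation: 100, growth as untreated; towards 0, rising growth inhibition; 0, no net growth; 0 to -100, cell death. Compounds scoring below 10 were considered active.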 Activity calls are given as the source filed them.

Columns and labels:
Assay in all cases: NCI-60 one-dose screen, 48 h (100 = growth as untreated, 0 = no growth, -100 = all killed)
Conditions in all cases: 10 µM unless noted
DU-145 prostate = tested on: DU-145 prostate
K-562 leukemia = tested on: K-562 leukemia
MALME-3M melanoma = tested on: MALME-3M melanoma
MDA-MB-231 breast = tested on: MDA-MB-231 breast
SF-268 CNS = tested on: SF-268 CNS
SF-295 CNS = tested on: SF-295 CNS
SF-539 CNS = tested on: SF-539 CNS
UACC-257 melanoma = tested on: UACC-257 melanoma
M14 melanoma = tested on: M14 melanoma
HCT-15 colon = tested on: HCT-15 colon
HT29 colon = tested on: HT29 colon
SNB-75 CNS = tested on: SNB-75 CNS
SNB-19 CNS = tested on: SNB-19 CNS
U251 CNS = tested on: U251 CNS
PC-3 prostate = tested on: PC-3 prostate
SK-MEL-5 melanoma = tested on: SK-MEL-5 melanoma
UACC-62 melanoma = tested on: UACC-62 melanoma
LOX IMVI melanoma = tested on: LOX IMVI melanoma
SK-MEL-28 melanoma = tested on: SK-MEL-28 melanoma

Measured: growth

Clc1ccc(C2CC(c3cccc(Nc4ccncc4)c3)=NN2c2ccc(Cl)cc2)cc1 (configuration not stated)
inactive: DU-145 prostate 17.6% | MDA-MB-231 breast 19% | SF-268 CNS 60.2% | SF-539 CNS 71.2% | UACC-257 melanoma 64.7% | SNB-75 CNS 70.7% | SNB-19 CNS 67.8% | PC-3 prostate 17% | SK-MEL-5 melanoma 33.8% | UACC-62 melanoma 98%
active: K-562 leukemia -1.93% | MALME-3M melanoma -64.4% | SF-295 CNS -79.2% | M14 melanoma -80.1% | HCT-15 colon -71.6% | HT29 colon -5.47% | U251 CNS -49.7% | LOX IMVI melanoma -97.2% | SK-MEL-28 melanoma -92.3%

COc1ccc(C(=O)c2cc3c(N)c(C(=O)Nc4cccc(Br)c4C)sc3nc2C)cc1
active: DU-145 prostate 8.9% | K-562 leukemia 5.28% | SF-539 CNS -15.3% | M14 melanoma 7.09% | HT29 colon -1.07% | SNB-75 CNS -16.9% | SK-MEL-5 melanoma -36.2%
inactive: MALME-3M melanoma 51.8% | MDA-MB-231 breast 13% | SF-268 CNS 22.9% | SF-295 CNS 22.2% | UACC-257 melanoma 59% | HCT-15 colon 14.2% | SNB-19 CNS 43% | U251 CNS 10.7% | PC-3 prostate 21% | UACC-62 melanoma 38% | LOX IMVI melanoma 19% | SK-MEL-28 melanoma 62.1%

Cc1c2c(cc[n+]1Cc1ccccc1)c1ccc(OCc3ccccc3)cc1n2Cc1ccccc1
active: DU-145 prostate -33.6% | K-562 leukemia -25% | MALME-3M melanoma -73.6% | MDA-MB-231 breast -85.1% | SF-268 CNS -90.4% | SF-295 CNS -69.2% | SF-539 CNS -5.52% | UACC-257 melanoma -0.651% | M14 melanoma -87.9% | HT29 colon -48.7% | SNB-75 CNS -18% | SNB-19 CNS -13.3% | U251 CNS -80.2% | PC-3 prostate -44.8% | SK-MEL-5 melanoma -99.4% | UACC-62 melanoma -87.1% | LOX IMVI melanoma -93.2% | SK-MEL-28 melanoma -56.5%
inactive: HCT-15 colon 39.2%

Nc1nnc2cc(Cl)ccc2n1
inactive: DU-145 prostate 105% | K-562 leukemia 83.9% | MALME-3M melanoma 126% | MDA-MB-231 breast 96.9% | SF-268 CNS 112% | SF-295 CNS 140% | SF-539 CNS 111% | UACC-257 melanoma 127% | M14 melanoma 113% | HCT-15 colon 94.2% | HT29 colon 119% | SNB-75 CNS 91.6% | SNB-19 CNS 104% | U251 CNS 98.4% | PC-3 prostate 77% | SK-MEL-5 melanoma 102% | UACC-62 melanoma 93.1% | LOX IMVI melanoma 87.9% | SK-MEL-28 melanoma 114%

C=Cc1cc[n+](CCCCCCCCCCCC)cc1
inactive: DU-145 prostate 105% | K-562 leukemia 93.8% | MALME-3M melanoma 111% | MDA-MB-231 breast 99.9% | SF-268 CNS 99.7% | SF-295 CNS 106% | SF-539 CNS 104% | UACC-257 melanoma 111% | M14 melanoma 102% | HCT-15 colon 110% | HT29 colon 99.2% | SNB-75 CNS 97.4% | SNB-19 CNS 103% | U251 CNS 109% | PC-3 prostate 110% | SK-MEL-5 melanoma 104% | UACC-62 melanoma 105% | LOX IMVI melanoma 99.7% | SK-MEL-28 melanoma 111%

Cc1ccccc1-c1cc(Cc2ccc(F)cc2)c(=O)[nH]n1
inactive: DU-145 prostate 130% | K-562 leukemia 84.8% | MALME-3M melanoma 88% | MDA-MB-231 breast 109% | SF-268 CNS 94.6% | SF-295 CNS 123% | SF-539 CNS 94.2% | UACC-257 melanoma 137% | M14 melanoma 118% | HCT-15 colon 110% | HT29 colon 117% | SNB-75 CNS 101% | SNB-19 CNS 88.2% | U251 CNS 106% | PC-3 prostate 116% | SK-MEL-5 melanoma 98.3% | UACC-62 melanoma 99.6% | LOX IMVI melanoma 98.9% | SK-MEL-28 melanoma 118%

Cc1[nH]n(C(=O)c2ccncc2)c(=O)c1N=Nc1ccc(F)c(Cl)c1
inactive: DU-145 prostate 139% | K-562 leukemia 21.4% | MALME-3M melanoma 104% | MDA-MB-231 breast 100% | SF-268 CNS 94.2% | SF-295 CNS 91.1% | SF-539 CNS 97% | UACC-257 melanoma 11.7% | M14 melanoma 99.8% | HCT-15 colon 111% | HT29 colon 109% | SNB-75 CNS 92.4% | SNB-19 CNS 99.1% | U251 CNS 112% | PC-3 prostate 116% | SK-MEL-5 melanoma 107% | UACC-62 melanoma 106% | LOX IMVI melanoma 111% | SK-MEL-28 melanoma 107%

Fc1ccc(C2CC(c3cccc(Nc4ccncc4)c3)=NN2c2cc(Cl)cc(Cl)c2)cc1 (configuration not stated)
inactive: DU-145 prostate 30.2% | MALME-3M melanoma 15.3% | MDA-MB-231 breast 61.4% | SF-268 CNS 72.4% | SF-295 CNS 63.3% | SF-539 CNS 83% | UACC-257 melanoma 85.9% | M14 melanoma 104% | SNB-75 CNS 72.2% | SNB-19 CNS 82.3% | PC-3 prostate 26% | SK-MEL-5 melanoma 84.7% | UACC-62 melanoma 98.7% | SK-MEL-28 melanoma 20.2%
active: K-562 leukemia 0.115% | HCT-15 colon -42.3% | HT29 colon -21.5% | U251 CNS -29.5% | LOX IMVI melanoma -83%
